Data published in PubChem BioAssay (NCATS).
Results filed as inconclusive are left out. The source made the active and inactive calls. Calls come from the whole dose curve; as a rule, active = well fitted curve in the direction sought with a large enough effect; inconclusive = small, poorly fitted or top-dose-only effect, or another doubt; inactive = no such curve, though single readings can be large; an effect the other way counts as inactive or inconclusive.

Key:
[1] = biological target: Rap guanine nucleotide exchange factor 3 (Homo sapiens) (UniProt O95398); experiment: Confirmatory qHTS for agonist of cAMP-regulated guanine nucleotide exchange factor 3 (EPAC1) (AID 1645881);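 note: EPAC1 catalysed release of BODIPY-GDP from Rap1B seen as fluorescence loss; 100% = effect of cAMP agonist control; nearly all actives have a fitted effect of over 75% in size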
[2] = biological target: Rap guanine nucleotide exchange factor 4 (Homo sapiens) (UniProt Q8WZA2); experiment: Confirmatory qHTS for agonist of cAMP-regulated guanine nucleotide exchange factor 4 (EPAC2) (AID 1645884);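 note: nucleotide exchange releases bodipy-GDP from Rap1 and this lowers its fluorescence; % is set by controls: 0 for no effect and ±100 for the full control effect; nearly all actives have a fitted effect of over 65% in size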
[3] = biological target: Rap guanine nucleotide exchange factor 4 (Homo sapiens) (UniProt Q8WZA2); experiment: Confirmatory qHTS for antagonist of cAMP-regulated guanine nucleotide exchange factor 4 (EPAC2) (AID 1645885); note: nearly all actives have a fitted effect of over 25% in size; for activity change, negative = inhibition: % is set by controls: 0 for no effect and ±100 for the full control effect
[4] = biological target: Rap guanine nucleotide exchange factor 3 (Homo sapiens) (UniProt O95398); experiment: Counterscreen qHTS for antagonist of cAMP-regulated guanine nucleotide exchange factor 3 (EPAC1) (AID 1645888);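 note: fluorescence loss as bound BODIPY-GDP is released from Rap1B; % of control where 0% means no effect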
Method in brief: (§1)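 Rap1B-BODIPY-GDP 250 nM + GDP 50 uM; cpds 7-pt, final 9.74 nM–152 uM (activator mode) or from 7.32 nM upwards (inhibitor mode); RT; FI 480/540 nm at 5 and 30 min, then ± cAMP, reread.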

[5] = biological target: Rap guanine nucleotide exchange factor 3 (Homo sapiens) (UniProt O95398); experiment: Counterscreen qHTS for agonist of cAMP-regulated guanine nucleotide exchange factor 3 (EPAC1) (AID 1645889); note: % of control where 0% means no effect; nearly all actives have a fitted effect of over 40% in size
Method in brief: as §1

Chain of Rap guanine nucleotide exchange factor 4 (Homo sapiens) (Q8WZA2 whole entry, looked up): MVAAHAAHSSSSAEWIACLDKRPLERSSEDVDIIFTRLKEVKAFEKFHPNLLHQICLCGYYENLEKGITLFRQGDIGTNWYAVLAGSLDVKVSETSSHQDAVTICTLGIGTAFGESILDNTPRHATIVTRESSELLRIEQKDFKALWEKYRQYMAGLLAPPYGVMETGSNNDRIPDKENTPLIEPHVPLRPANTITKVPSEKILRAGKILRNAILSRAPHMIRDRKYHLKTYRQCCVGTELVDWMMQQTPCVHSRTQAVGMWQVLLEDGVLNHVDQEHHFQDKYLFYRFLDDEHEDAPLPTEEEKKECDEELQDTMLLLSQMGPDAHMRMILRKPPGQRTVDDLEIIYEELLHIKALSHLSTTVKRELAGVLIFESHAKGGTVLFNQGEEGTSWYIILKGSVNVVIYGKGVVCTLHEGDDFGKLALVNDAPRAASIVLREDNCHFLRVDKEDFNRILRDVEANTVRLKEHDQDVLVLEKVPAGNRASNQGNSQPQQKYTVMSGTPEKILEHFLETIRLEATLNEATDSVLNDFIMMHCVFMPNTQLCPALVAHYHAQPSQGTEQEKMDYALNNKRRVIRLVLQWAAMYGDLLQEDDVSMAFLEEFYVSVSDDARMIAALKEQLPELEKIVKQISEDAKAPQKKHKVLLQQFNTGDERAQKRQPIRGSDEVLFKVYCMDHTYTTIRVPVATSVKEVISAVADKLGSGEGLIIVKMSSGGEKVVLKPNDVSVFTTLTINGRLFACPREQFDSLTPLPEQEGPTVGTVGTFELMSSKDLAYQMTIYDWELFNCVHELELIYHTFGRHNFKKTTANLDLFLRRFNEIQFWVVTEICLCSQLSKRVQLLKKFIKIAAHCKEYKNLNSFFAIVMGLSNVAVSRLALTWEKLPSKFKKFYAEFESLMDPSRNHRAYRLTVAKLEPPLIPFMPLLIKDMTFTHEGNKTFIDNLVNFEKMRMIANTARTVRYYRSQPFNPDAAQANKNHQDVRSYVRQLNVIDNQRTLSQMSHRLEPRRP
Chain of Rap guanine nucleotide exchange factor 3 (Homo sapiens) (O95398 whole entry, looked up): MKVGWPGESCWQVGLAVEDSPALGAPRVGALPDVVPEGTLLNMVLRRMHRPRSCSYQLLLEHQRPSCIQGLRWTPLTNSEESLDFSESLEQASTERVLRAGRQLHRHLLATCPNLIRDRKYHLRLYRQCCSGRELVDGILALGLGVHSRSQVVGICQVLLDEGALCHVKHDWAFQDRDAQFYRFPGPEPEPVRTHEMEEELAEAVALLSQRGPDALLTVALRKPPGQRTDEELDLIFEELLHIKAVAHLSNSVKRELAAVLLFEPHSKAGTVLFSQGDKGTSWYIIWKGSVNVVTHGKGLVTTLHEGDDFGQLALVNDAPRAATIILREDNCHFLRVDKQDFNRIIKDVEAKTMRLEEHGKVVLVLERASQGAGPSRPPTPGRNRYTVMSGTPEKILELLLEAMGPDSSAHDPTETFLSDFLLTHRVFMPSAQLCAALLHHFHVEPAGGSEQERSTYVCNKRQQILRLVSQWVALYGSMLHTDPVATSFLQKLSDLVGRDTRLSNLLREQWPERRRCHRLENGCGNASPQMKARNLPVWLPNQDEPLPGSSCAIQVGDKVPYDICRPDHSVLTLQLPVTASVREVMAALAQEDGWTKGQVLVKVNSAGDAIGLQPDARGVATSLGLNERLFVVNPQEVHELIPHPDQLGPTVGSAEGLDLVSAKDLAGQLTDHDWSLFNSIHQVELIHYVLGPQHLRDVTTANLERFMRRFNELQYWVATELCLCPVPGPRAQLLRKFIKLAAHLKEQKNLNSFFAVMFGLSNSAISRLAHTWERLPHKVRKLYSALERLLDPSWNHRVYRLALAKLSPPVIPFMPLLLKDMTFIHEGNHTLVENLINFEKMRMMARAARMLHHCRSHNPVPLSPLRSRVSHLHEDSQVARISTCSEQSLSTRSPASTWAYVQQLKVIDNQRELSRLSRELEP

O=C(Cc1ccc(Cl)cc1)Nc1cccc(C(=O)Nc2ccccc2C(=O)O)c1
inactive: Potency [1] | activation [2] 8.25% [at 17.1 µM, percent relative to cAMP agonist control] | Potency [3] | activity change, negative = inhibition [4] -15.6% [at 30.8 µM] | activation [5] 2.92% [at 30.8 µM]

COc1ccc(Nc2nnc(-c3ccc(O)cc3)c3ccccc23)cc1
inactive: Potency [1] | activation [2] 5.03% [at 17.1 µM, percent relative to cAMP agonist control] | Potency [3] | activity change, negative = inhibition [4] -17.5% [at 30.8 µM] | activation [5] 26.4% [at 30.8 µM]

CC(C)(C)c1ccc(C(=O)N/C(=C\c2cccc([N+](=O)[O-])c2)C(=O)Nc2cccc(C(=O)O)c2)cc1
inactive: Potency [1] | activation [2] 8.06% [at 17.1 µM, percent relative to cAMP agonist control] | Potency [3] | activity change, negative = inhibition [4] -17.2% [at 30.8 µM] | activation [5] 22.2% [at 30.8 µM]

O=C(COC(=O)c1ccc([N+](=O)[O-])s1)NCc1ccccc1
inactive: Potency [1] | Potency [2] | Potency [3] | Potency [4] | Potency [5]

C[C@H]1CN([C@@H](C)CO)C(=O)c2cccc(NC(=O)C3CC3)c2O[C@H]1CN(C)S(=O)(=O)c1ccccc1
inactive: Potency [1] | Potency [2] | Potency [3] | Potency [4] | Potency [5]

CC(=O)c1c(C)[nH]c(C(=O)OCC(=O)c2ccc3c(c2)NC(=O)CO3)c1C
inactive: Potency [1] | Potency [2] | Potency [3] | Potency [4] | Potency [5]

CC(C)(C)n1nc(Cc2cccc3ccccc23)c(C#N)c1N
inactive: Potency [1] | Potency [2] | Potency [3] | Potency [4] | Potency [5]

CC(C)(C)c1ccc(OCc2ccc(C(=O)N/N=C/c3ccc(O)c(O)c3)cc2)cc1
inactive: Potency [1] | activation [2] -9.36% [at 17.1 µM, percent relative to cAMP agonist control] | Potency [3] | activity change, negative = inhibition [4] -20.9% [at 30.8 µM] | activation [5] 10.5% [at 30.8 µM]

CCN(CC)C(=O)c1ccc2c(c1)N(Cc1ccc(C(F)(F)F)cc1)C(=O)c1ccccc1S2
inactive: Potency [1] | Potency [2] | outcome [3] inactive [at 12.7 µM] | Potency [4] | Potency [5]

CC1(Cc2ccccc2Cl)C(=O)Nc2ccc(OC(F)(F)F)cc21 (stereo not given)
inactive: Potency [1] | activation [2] 0.883% [at 17.1 µM, percent relative to cAMP agonist control] | Potency [3] | activity change, negative = inhibition [4] -9.83% [at 30.8 µM] | activation [5] 5.61% [at 30.8 µM]

Cc1ccc(-c2nnc(Nc3ccc(OCC(N)=O)cc3)c3ccccc23)cc1S(N)(=O)=O
inactive: Potency [1] | Potency [2] | Potency [3] | Potency [4] | Potency [5]

CNc1ccc(/C=C/C(=O)c2ccc(C)cc2)cc1[N+](=O)[O-]
inactive: Potency [1] | activation [2] -1.81% [at 17.1 µM, percent relative to cAMP agonist control] | Potency [3] | activity change, negative = inhibition [4] 16.3% [at 30.8 µM] | activation [5] 21% [at 30.8 µM]

O=C(Nc1ccc(Br)cc1C(=O)O)c1ccc2c(c1)C(=O)N(Cc1ccccc1)C2=O
inactive: Potency [1] | Potency [2] | Potency [3] | Potency [4] | Potency [5]

Cc1ccc2oc(=O)n(CCOc3ccccc3C)c2c1
inactive: Potency [1] | activation [2] 11.2% [at 17.1 µM, percent relative to cAMP agonist control] | Potency [3] | activity change, negative = inhibition [4] -6.86% [at 30.8 µM] | activation [5] 15.6% [at 30.8 µM]

Cc1ccc(CN(C(=O)COc2cc(C)c(Cl)c(C)c2)c2ccccn2)o1
inactive: Potency [1] | Potency [2] | Potency [3] | Potency [4] | Potency [5]

Cc1csc2c(=O)sc(NC(=O)c3cccs3)nc12
inactive: Potency [1] | Potency [2] | Potency [3] | Potency [4] | Potency [5]

CCOC(=O)c1ccc2c(c1)C1C=CCC1C(C(=O)OCC)N2 (stereo not given)
inactive: Potency [1] | activation [2] 4.17% [at 17.1 µM, percent relative to cAMP agonist control] | Potency [3] | activity change, negative = inhibition [4] -1.12% [at 30.8 µM] | activation [5] 32.7% [at 30.8 µM]

Cc1ccc(F)c(S(=O)(=O)NC(=O)C2(C)CCN2C(=O)C2(c3ccc(Cl)cc3)CCC2)c1 (stereo not given)
inactive: Potency [1] | Potency [2] | Potency [3] | Potency [4] | Potency [5]

Cc1ccc(S(=O)(=O)NC(=O)c2ccc(-c3ccc(C)c4ccccc34)o2)cc1
inactive: Potency [1] | Potency [2] | Potency [3] | Potency [4] | Potency [5]

CC(=O)Nc1ccc(S(=O)(=O)Nc2nc3ccccc3nc2-n2ccc(=NC(=O)c3ccccc3)cc2)cc1
inactive: Potency [1] | activation [2] -0.645% [at 17.1 µM, percent relative to cAMP agonist control] | Potency [3] | activity change, negative = inhibition [4] -23.7% [at 30.8 µM] | activation [5] 5.94% [at 30.8 µM]

CCc1ccc2c(c1)NC(=O)C2(C)Cc1ccccc1OC (stereo not given)
inactive: Potency [1] | Potency [2] | Potency [3] | Potency [4] | Potency [5]

O=C(CCN1C(=O)S/C(=C\c2ccc(Cl)cc2)C1=O)Nc1ccc(C(=O)O)cc1
inactive: Potency [1] | Potency [2] | Potency [3] | Potency [4] | Potency [5]

C/C=C/c1cc(OC)c2c(c1)[C@H](C)[C@@H](c1ccc(O)c(OC)c1)O2
inactive: Potency [1] | Potency [2] | Potency [3] | Potency [4] | Potency [5]

Cc1ccc(SCC(=O)OCC(=O)N(C)CC(=O)Nc2ccc(F)cc2)cc1C
inactive: Potency [1] | activation [2] 5.96% [at 17.1 µM, percent relative to cAMP agonist control] | Potency [3] | activity change, negative = inhibition [4] -28.7% [at 30.8 µM] | activation [5] 26.8% [at 30.8 µM]

CN(c1ccccc1)c1ccc(/C=C(\CCC(=O)O)c2nc3ccccc3s2)cc1[N+](=O)[O-]
inactive: Potency [1] | Potency [2] | Potency [3] | Potency [4] | Potency [5]

CC(C)(C)C(=O)Nc1cccc(C(=O)OCc2cc(=O)n3nc(C4CCCCC4)sc3n2)c1
inactive: Potency [1] | Potency [2] | outcome [3] inactive [at 12.7 µM] | Potency [4] | Potency [5]

CC1CCc2[nH]c3ccc(C(=O)N4CCCC(C(F)(F)F)C4)cc3c2C1 (stereo not given)
inactive: Potency [1] | Potency [2] | Potency [3] | Potency [4] | Potency [5]

Oc1ccc2ccccc2c1C=Nc1ccc(Cl)cn1
inactive: Potency [1] | Potency [2] | Potency [3] | Potency [4] | Potency [5]

O=C(O)c1ccc(N/N=C/c2cn(Cc3ccccc3F)c3ccccc23)cc1
inactive: Potency [1] | Potency [2] | Potency [3] | Potency [4] | Potency [5]

Cc1ccc(OCC(=O)Nc2ccc(N3CCCC3)cc2)cc1C
inactive: Potency [1] | Potency [2] | Potency [3] | Potency [4] | Potency [5]

CCCCN(C(=O)Cn1ncc(Cl)c(Cl)c1=O)c1c(N)n(CC(C)C)c(=O)[nH]c1=O
inactive: Potency [1] | activation [2] 3.26% [at 17.1 µM, percent relative to cAMP agonist control] | Potency [3] | activity change, negative = inhibition [4] -8.9% [at 30.8 µM] | activation [5] 16.5% [at 30.8 µM]

CCOc1ccc(C=NNc2ccc(S(=O)(=O)Nc3ccccc3C(=O)O)cc2[N+](=O)[O-])cc1
inactive: Potency [1] | activation [2] -0.564% [at 17.1 µM, percent relative to cAMP agonist control] | Potency [3] | activity change, negative = inhibition [4] 6.79% [at 30.8 µM] | activation [5] 21.3% [at 30.8 µM]

Oc1ccc(NCc2ccc(OCc3ccccc3)cc2)cc1
inactive: Potency [1] | Potency [2] | Potency [3] | Potency [4] | activation [5] 16.4% [at 30.8 µM]

Cc1ccc(C(C)C)c(OCCCn2c(=O)oc3ccc(C)cc32)c1
inactive: Potency [1] | Potency [2] | Potency [3] | Potency [4] | Potency [5]

CC1(C)[C@@H](O)CC[C@]2(C)C3C(O)C=C4[C@H]5C[C@@](C)(CO)CC[C@]5(C)CC[C@]4(C)[C@]3(C)CC[C@@H]12 (stereo not given in full)
inactive: Potency [1] | activation [2] -6.54% [at 17.1 µM, percent relative to cAMP agonist control] | Potency [3] | activity change, negative = inhibition [4] -3.14% [at 30.8 µM] | activation [5] -1.49% [at 30.8 µM]
